Screen size: about 5,500 compounds; about 2,000 (36%) were called active. Another 18% or so got no clear call; they are omitted. Rule as the data show it: active = normalized growth mostly below about 0.91 (no sharp cut-off); inconclusive = no clear call, values can overlap the other calls; inactive = mostly above about 0.92. This is one part of the list.
Assay: chemical genetic growth profiling, strain panel (AID 1159580);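 also: tested at 20 µM; growth read once vehicle control cultures reached saturation at 30 °C; 1 = growth at the plate median or of vehicle wells; lower values mean less growth of the strain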
Conditions: S. cerevisiae deletion strains, growth OD

Measured: normalized growth

COc1ccc(CCN(C)CCCC(C#N)(c2cc(OC)c(OC)c(OC)c2)C(C)C)cc1OC (stereo not given)
inactive: locus YAL040C, strain CLN3, active compounds read low 1.01 | locus YCL061C, strain MRC1 (second series), active compounds read low 0.995 | locus YDR150W, strain NUM1, active compounds read low 1.01 | locus YDR363W, strain ESC2, active compounds read low 0.97 | locus YER002W, strain NOP16, active compounds read low 1.03 | locus YGR078C, strain PAC10, active compounds read low 1.03 | locus YJR075W, strain HOC1, active compounds read low 1 | locus YMR307W, strain GAS1, active compounds read low 1.02 | locus YNL153C, strain GIM3, active compounds read low 1.02 | locus YNL175C, strain NOP13, active compounds read low 1.01 | locus YNL197C, strain WHI3, active compounds read low 1.01 | locus YNL224C, strain SQS1, active compounds read low 1.01 | locus YOR083W, strain WHI5 (second series), active compounds read low 1 | locus YPL055C, strain LGE1, active compounds read low 1 | locus YPL241C, strain CIN2, active compounds read low 1.01

Reference: PubChem BioAssay AID1159580 (chemical genetic matrix, 2015)
